Tau FP inhib: blocks human tau fibril formation measured by polarization; hit rate 0.39% among 280,000; K18 P301L tau heparin fibrillization, Alexa594 FP, 6 h; Potency, µM (titrated, usually from 57.7 µM), without a hit: at the top dose activity, negative = inhibition, actives largely listed as inhibitors; AID 1468; P10636; note: nearly all actives have a fitted effect of over 55% in size
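Human K18 P301L fragment (15 uM unlabeled plus 0.24 uM Alexa 594-labeled) in 100 mM sodium acetate pH 7 with compound, aggregation induced by 20 uM heparin for 6 hr at 37 C. ThT (30 uM) added for 1 hr, then Alexa 594 FP read.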
Tau fluor cs: counter-screen for tau fibril formation inhibitors; tau K18 P301L Alexa594 fluorescence, heparin fibrillization; Potency, µM (series often up to 57.7 µM), inactives show at the highest dose activity change, negative = decrease; hit rate 0.93% among 280,000; note: nearly all actives have a fitted effect of over 55% in size
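Human tau K18 P301L (15 uM unlabeled, 0.24 uM Alexa 594-labeled) in 100 mM sodium acetate pH 7 with 20 uM heparin, 6 hr at 37 C. ThT 30 uM added, 1 hr ambient; Alexa 594 FP and total fluorescence read at 555/632 nm.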
KDM4E inh: JMJD2E (human) inhibition; Potency, µM (series often up to 57.1 µM), without a hit: at the top dose activity change, negative = inhibition, usual class: inhibitors; B2RXH2; JMJD2E catalytic domain, FDH-coupled NADH fluorescence (FDH is formaldehyde dehydrogenase); AID 2147; hit rate 1.6% among 230,000; active = well fitted inhibition curve with a large enough effect, not every such curve was filed as active; inconclusive = small, poorly fitted or top-dose-only effect, or another doubt; inactive = no such curve, though single readings can be large or run the other way;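 note: 0% = wells with enzyme and -100% = buffer wells without enzyme; nearly all actives have a fitted effect of over 50% in size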
Target sequence (B2RXH2 1-337 limits assumed): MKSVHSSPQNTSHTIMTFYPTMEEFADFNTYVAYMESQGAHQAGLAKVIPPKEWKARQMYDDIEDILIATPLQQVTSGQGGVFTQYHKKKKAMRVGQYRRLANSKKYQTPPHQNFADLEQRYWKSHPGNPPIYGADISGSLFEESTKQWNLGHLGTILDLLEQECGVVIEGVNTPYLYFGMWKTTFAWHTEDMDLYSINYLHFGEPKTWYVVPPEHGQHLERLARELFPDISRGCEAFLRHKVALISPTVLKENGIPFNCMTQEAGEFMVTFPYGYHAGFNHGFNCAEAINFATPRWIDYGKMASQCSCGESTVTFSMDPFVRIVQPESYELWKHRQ
RGS12 GoLoco inh: inhibitors of human Gai1-RGS12 GoLoco interaction (red fluorophore); hit rate 0.44% among 230,000; AID 880; Gai1:RGS12 GoLoco peptide FP, rhodamine, 10 min; Potency, µM (top dose mostly 61.6 µM), inactives show top-dose activity, negative = inhibition, hits mostly inhibitors; active = well fitted inhibition curve with a large enough effect, not every such curve was filed as active; inactive = no such curve, though single readings can be large or run the other way; note: nearly all actives have a fitted effect of over 30% in size
Target sequence (P63096 whole entry, looked up): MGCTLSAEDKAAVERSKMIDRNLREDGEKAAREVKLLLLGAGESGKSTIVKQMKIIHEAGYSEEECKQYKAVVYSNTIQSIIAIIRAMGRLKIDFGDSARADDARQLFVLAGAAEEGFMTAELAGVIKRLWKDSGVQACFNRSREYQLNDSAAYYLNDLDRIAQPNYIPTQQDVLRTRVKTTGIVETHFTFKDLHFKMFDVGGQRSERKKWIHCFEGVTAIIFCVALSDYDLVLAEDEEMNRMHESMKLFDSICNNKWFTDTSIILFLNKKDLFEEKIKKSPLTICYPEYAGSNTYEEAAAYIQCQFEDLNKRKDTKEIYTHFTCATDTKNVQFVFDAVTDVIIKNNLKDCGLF
Tau fibril ThT: blocks human tau fibril formation measured by thioflavin T; Potency, µM (series often up to 57.4 µM), inactives show top-dose activity, negative = inhibition, usual class: inhibitors; P10636; recombinant tau K18 P301L (four-repeat tau fragment), heparin-induced fibrillization, ThT fluorescence; hit rate 2.1% among 270,000; note: nearly all actives have a fitted effect of over 55% in size
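Recombinant human tau K18 fragment […] carrying P301L, 15 uM unlabeled plus 0.24 uM Alexa 594-labeled, was fibrillized with 20 uM heparin in 100 mM sodium acetate pH 7 for 6 hr at 37 C; 30 uM ThT fluorescence read after 1 hr.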
Numbers without * were called inactive; [ ] = dose if it differs, or a comment. An excerpt weighted towards active compounds, which were near 3.4% of everything screened. Unless noted, calls come from the whole dose curve; as a rule, active = well fitted curve in the direction sought with a large enough effect; inconclusive = small, poorly fitted or top-dose-only effect, or another doubt; inactive = no such curve, though single readings can be large; an effect the other way counts as inactive or inconclusive. Unless noted, % is set by controls: 0 for no effect and ±100 for the full control effect; potency is the fitted concentration of half-maximal effect.

CC(C)(C)c1ccc(C(=O)NC(=S)Nc2nc3c(s2)CCCC3)cc1 was read as Tau FP inhib -2%, Tau fluor cs -11%, KDM4E inh -8%, RGS12 GoLoco inh -1% and Tau fibril ThT inconclusive.
`COc1ccccc1Nc1c2c(nc3ccc(NC(=O)c4ccc(N(C)C)cc4)cc13)CCCC2` gave Tau FP inhib 0%, Tau fluor cs 11µM*[quencher] and Tau fibril ThT 16µM*.
Screening NC(Cc1ccc(O)c(O)c1)C(=O)O (stereo not drawn) returned Tau FP inhib 25µM*, Tau fluor cs 18µM*[quencher], KDM4E inh inconclusive, RGS12 GoLoco inh -14% and Tau fibril ThT 11µM*.
Screening Cc1ccccc1-c1cc(N(C)C)ncn1 returned RGS12 GoLoco inh 5%.
For O=C(O)c1ccccc1N/N=C/C1=C(N2CCOCC2)C(=C\c2ccccc2)/CC1 the results were Tau FP inhib -8%, Tau fluor cs inconclusive, KDM4E inh inconclusive, RGS12 GoLoco inh 14% and Tau fibril ThT 10µM*.
Screening CCOCCCNC(=O)c1ccc2c(=O)n(CCc3ccc(OC)c(OC)c3)c(=O)[nH]c2c1 returned Tau FP inhib -13%, Tau fluor cs -2% and Tau fibril ThT -11%.
O=C(Oc1ccc(/C=N/Nc2ccccc2)cc1)c1ccccc1 was read as Tau FP inhib 7%, Tau fluor cs inconclusive, KDM4E inh inconclusive, RGS12 GoLoco inh 2% and Tau fibril ThT inconclusive.
CC(=O)N1CCc2c(sc3c2c(=O)n(-c2ccccc2)c(=O)n3Cc2cccc(C(F)(F)F)c2)C1 was read as Tau FP inhib 7%, Tau fluor cs -1% and Tau fibril ThT -12%.
Screening O=C(N/N=C(\CC(=O)c1cccs1)C(F)(F)F)c1ccncc1 returned Tau FP inhib 8%, Tau fluor cs inconclusive, KDM4E inh inconclusive, RGS12 GoLoco inh 113% and Tau fibril ThT 14µM*.
Screening CCN(CC)c1ccc(C=C2C(=O)OC(c3ccccc3)OC2=O)cc1 (stereo not drawn) returned Tau FP inhib -16%, Tau fluor cs 1%, KDM4E inh -23%, RGS12 GoLoco inh 3% and Tau fibril ThT 6%.
Screening CCOC(=O)C1=C(C)Nc2sc(C(=O)c3ccc(OC)cc3)c(N)c2C1c1ccc(C(=O)OC)cc1 (stereo not drawn) returned Tau FP inhib 7%, Tau fluor cs 5µM*[quencher], KDM4E inh 3%, RGS12 GoLoco inh 9% and Tau fibril ThT 6%.
`COc1ccc(-n2c(SCc3ccccc3F)nc3c([nH]c4ccccc43)c2=O)cc1` gave Tau FP inhib 0%, Tau fluor cs -10% and Tau fibril ThT 4%.
For Cc1ccc(O)c(N=Cc2sc3ccccc3c2Cl)c1 the results were Tau FP inhib -4%, Tau fluor cs -10%, KDM4E inh 25µM*, RGS12 GoLoco inh -3% and Tau fibril ThT inconclusive.
For O=c1nc(/C=C/c2ccc(O)c(O)c2)oc2ccccc12 the results were Tau FP inhib 8%, Tau fluor cs -30%, KDM4E inh 13µM*, RGS12 GoLoco inh 0% and Tau fibril ThT inconclusive.
`Cc1cc(/C=C2/NC(=O)N(c3ccccc3)C2=O)c(C)n1C(C)C` gave Tau FP inhib 4%, Tau fluor cs -22%, KDM4E inh 22µM*, RGS12 GoLoco inh -1% and Tau fibril ThT inconclusive.
`Cc1ccc(-c2[nH]c3ccccc3c2SCCNC(=O)c2ccc(S(=O)(=O)N3CCOCC3)cc2)cc1` gave Tau FP inhib 2%, Tau fluor cs 3.5µM*[quencher], KDM4E inh -15%, RGS12 GoLoco inh -6% and Tau fibril ThT -4%.
CC(C)NCC(O)Cn1c2c(c3ccccc31)CCc1c-2cnn1-c1ccccc1 (stereo not drawn) was read as Tau FP inhib 10%, Tau fluor cs inconclusive, KDM4E inh inconclusive, RGS12 GoLoco inh 7% and Tau fibril ThT 16µM*.
Screening CCOc1ccc(C2Nc3cccc4cccc(c34)N2)cc1OC returned Tau FP inhib inconclusive, Tau fluor cs inconclusive, KDM4E inh inconclusive, RGS12 GoLoco inh -5% and Tau fibril ThT 3.5µM*.
For CC(C)c1ccc(C2CC(=O)N3CN(C)CSC3=C2C#N)cc1 (stereo not drawn) the results were Tau FP inhib -17%, Tau fluor cs -20%, KDM4E inh -19%, RGS12 GoLoco inh -23% and Tau fibril ThT 28µM*.
For Cc1csc(N/N=C/c2ccc(O)c([N+](=O)[O-])c2)n1 the results were Tau FP inhib -2%, Tau fluor cs inconclusive, KDM4E inh -23%, RGS12 GoLoco inh -18% and Tau fibril ThT 5µM*.
`CN(N=O)C(=O)N[C@H]1C(O)C(O)C(CO)O[C@@H]1O` (stereo partly drawn) gave Tau FP inhib -1%, Tau fluor cs -6%, KDM4E inh 0%, RGS12 GoLoco inh 20µM* and Tau fibril ThT -1%.
O=[N+]([O-])c1cc(C(F)(F)F)ccc1NCCCCNS(=O)(=O)c1ccc(Cl)cc1 was read as Tau FP inhib 8%, Tau fluor cs inconclusive, KDM4E inh -8%, RGS12 GoLoco inh 3% and Tau fibril ThT inconclusive.
`COc1cc(CNc2ccc3[nH]c(=O)[nH]c3c2)cc(Br)c1OCC(=O)NC(C)(C)C` gave Tau FP inhib 8%, Tau fluor cs inconclusive, KDM4E inh -10%, RGS12 GoLoco inh -2% and Tau fibril ThT inconclusive.
Screening CCNc1ccc2noc3c2c1C(=O)c1ccccc1-3 returned Tau FP inhib 28µM*, Tau fluor cs inconclusive, KDM4E inh -7%, RGS12 GoLoco inh 4µM* and Tau fibril ThT 7.9µM*.
CCCCn1c(N)c(-c2nc3ccccc3o2)c2c([N+](=O)[O-])nn(CC)c(=O)c21 was read as Tau FP inhib 15%, Tau fluor cs -13%, KDM4E inh 0%, RGS12 GoLoco inh -1% and Tau fibril ThT -10%.
`Cc1cccc(N2CCN(C(=O)C3CCCN(S(=O)(=O)c4cccc5nsnc45)C3)CC2)c1C` (stereo not drawn) gave Tau FP inhib -14%, Tau fluor cs -19% and Tau fibril ThT -12%.
`CCOC(=O)c1ccc(NC(=O)CC2Nc3cc(C)c(C)cc3NC2=O)cc1` (stereo not drawn) gave Tau FP inhib 9%, Tau fluor cs 14µM*[quencher] and Tau fibril ThT inconclusive.
Screening COc1ccc(-c2nc(SCC(=O)Nc3ccc4c(c3)OCO4)c(-c3ccc(F)cc3)[nH]2)cc1OC returned Tau FP inhib 3%, Tau fluor cs inconclusive and Tau fibril ThT 1%.
Screening COc1ccc(Cn2c(CO)cnc2SCc2cccc(C)c2)cc1 returned Tau FP inhib 1%, Tau fluor cs -4% and Tau fibril ThT -11%.
`COc1ccc(OC)c(S(=O)(=O)N2CCC(c3ccncc3)CC2)c1` gave Tau FP inhib -6%, Tau fluor cs 11% and Tau fibril ThT 10%.
For O=C1CC(N2CCOCC2)=NN1c1ccc([N+](=O)[O-])cc1 the results were Tau FP inhib 2%, Tau fluor cs inconclusive, KDM4E inh inconclusive, RGS12 GoLoco inh -7% and Tau fibril ThT 7.1µM*.

Screening results from PubChem.
